Data on 50 compounds can be found in PubChem BioAssay AID2289 (National Center for Advancing Translational Sciences (NCATS), 2010).

The campaign covered roughly 340,000 compounds. About 3,300 (0.97%) were called active. Inconclusive results (about 9%) are left out. Calls come from the whole dose curve; as a rule, active = well fitted inhibition curve with a large enough effect; inconclusive = small, poorly fitted or top-dose-only effect, or effect the other way; inactive = flat fitted curve, though single readings scatter. The list shows a part of the results.
Potency is the fitted concentration of half-maximal effect.

The nature of the test: qHTS Assay for Modulators of miRNAs and/or Inhibitors of miR-21. Note: nearly all actives have a fitted effect of over 55% in size. The settings on record: HeLa miR-21-FLuc reporter, luciferase luminescence, 48 h; actives lower the signal. An excerpt: MLSCN Grant: 1 R21 NS059478-01 Assay Provider: Qihong Huang, The Wistar Institute NCGC Assay Overview: MicroRNAs (miRNAs) are endogenously encoded small (~20-25 nucleotides), nonprotein-coding RNAs that are involved in post-transcriptional repression of target messenger RNAs (mRNAs) (Le and Hannon, 2004). Estimated to be involved in the regulation of 30% of all protein-coding mRNAs (Filipowicz et al., 2008), miRNAs play a significant role in many biological processes including cellular differentiation and tissue development (Ghildiyal and Zamore, 2009).
NCGC Assay Protocol Summary: Reagents: HeLa cells stably expressing firefly luciferase (FLuc) under the control of a CMV promoter (upstream) and a miR-21 binding sequence directly downstream of the gene. These cells endogenously express miR-21. Control compounds used were compound C3 (provided by collaborator), N6-phenyladenosine (MP Biomedicals, 0215379625), and DMSO. Assay Summary: 6uL of HeLa miR-21-FLuc cells in assay buffer (DMEM, Invitrogen #21063-029; 10% FBS, HyClone #SH30071.03) were dispensed at 2000cells/well (3.3 x 10^5 cells/mL) into Greiner solid-white TC-treated 1536-well plates using a Multidrop Combi (Thermo Fisher Scientific). Plates were incubated for one hour at 37 degree Celsius, 95% humidity, 5% CO2. These assay plates were then treated with 23nL of compound or DMSO using a Kalypsys pin tool, which allows for delivery of a 24-point titration of each compound to the assay plate, with a final compound concentration ranging from approximately 40uM to 5pM. Assay plates were then incubated for 48 hours. After incubation, plates were allowed to come to RT for one hour prior to delivery of 3uL of 3X luciferase detection reagent. After a 15 minute incubation to allow for cell lysis, luciferase activity was measured using a ViewLux CCD imager (PerkinElmer), with an average exposure time of 2-12 seconds. Keywords: NIH Roadmap, MLPCN, MLSMR, qHTS, miR-21, microRNA, firefly luciferase, FLuc.
(In general: Quantitative high-throughput screening tests each substance at several concentrations.)
On to `CCCCn1c(O)c(/C(C)=N/NC(=O)Nc2ccccc2)c(=O)[nH]c1=O`, for which the Potency is 11.7 µM (active). As to `COc1ccc(CCN2CCCC(CN(C)C(=O)c3cc(C)oc3C)C2)cc1` (stereo not given), the Potency is 4.65 µM (active).

With `CN(C)C(=O)Oc1ccc2c(c1)O/C(=C\c1ccccc1)C2=O`, the Potency is 4.65 µM (active). Take `Cn1cnc2cc(NC(=O)c3ccc(Cl)cc3)ccc21`: the Potency is 1.85 µM (active). Take `Cc1cccc(OCCn2c(=O)oc3ccc(C)cc32)c1`: the Potency was 14.7 µM (active). Regarding `Cc1nc2ccc(NC(=O)C3COc4ccccc4O3)cc2s1` (stereo not given), the Potency was 7.36 µM (active). Turning to `Cn1nnc2cc(NC(=O)Nc3cccc(Cl)c3)ccc21`, the Potency is 1.47 µM (active).

With `c1ccc2c(CN3CCCCCC3)c[nH]c2c1`, the Potency was 2.93 µM (active). As to `O=C(c1cc(-c2cccc(Cl)c2)on1)N1CCOCC1`, the Potency is 8.26 µM (active).

In the case of `Cc1ccc(-c2nn(Cc3ccccc3)cc2C=O)cc1`, the Potency is 6.56 µM (active).

`O=C(Oc1ccc2cc(Br)ccc2c1)N1CCCCCC1`: the Potency was 4.14 µM (active). Consider `Cc1cc(C(=O)Nc2ccccc2)nn1C(C)(C)C`, for which the Potency was 2.07 µM (active). Next, `CCN(CC)c1ccc(/C=C2\C(=O)NC(=S)N(C)C2=O)o1`: 1.31 µM (active); `BrCC1C[n+]2c(SCc3ccccc3)nc3sc4c(c3c2O1)CCCC4` (stereo not given): 16.5 µM (active); `O=c1oc2ccccc2n1CCCOc1ccccc1`: 13.1 µM (active). Consider `Cc1ccc(NC(=O)O/N=C/c2cccc([N+](=O)[O-])c2)cc1`, for which the Potency was 16.5 µM (active). Take `Nc1nc(SCc2ccc(Cl)cc2Cl)n[nH]1`: the Potency is 14.7 µM (active). `Cc1cnn(-c2cc(Oc3ccccc3)ncn2)c1`: the Potency is 16.5 µM (active). In the case of `Cc1cc(C(=O)Nc2ccc3c(c2)OCCO3)nn1C(C)(C)C`, the Potency was 5.85 µM (active). `Cc1cccc(N=Nc2ccc(N(C)C)cc2)c1`: the Potency was 2.93 µM (active). To `c1ccc(-c2nc(N3CCOCC3)s[n+]2-c2ccccc2)cc1` belongs 13.1 µM (active); to `c1ccc(CN2CCc3nc4ccccc4cc3C2)cc1`, 14.7 µM (active). For `O=C(Nc1nc2c(s1)CCCCCC2)Nc1ccc(F)cc1F`, the Potency is 0.329 µM (active). Regarding `Cc1ccc(-c2nc(N3CCOCC3)s[n+]2-c2ccccc2)cc1`, the Potency was 5.21 µM (active). Regarding `CN(CC(=O)N1CCc2ccccc21)S(=O)(=O)c1cccs1`, the Potency was 5.85 µM (active). Take `Cc1ccnc(SCc2nc3ccccc3s2)n1`: the Potency is 7.36 µM (active).

For the compound `COc1ccc(-c2n[nH]c(=S)n2-c2ccc3c(c2)OCCO3)cc1OC`, the Potency was 16.5 µM (active). In the case of `COc1ccc(-c2cc(=NCCC(=O)O)c3cc(C)ccc3o2)cc1`, the Potency was 0.656 µM (active).

For the compound `COc1ccc2nc(NC3=NCCN3)sc2c1`, the Potency was 1.65 µM (active). Take `Cc1ccc(NN=C2C(=O)OC(C)(C)OC2=O)c(C)c1`: the Potency was 11.7 µM (active). As to `O=C(NCC(c1cccnc1)N1CCOCC1)Oc1ccccc1` (stereo not given), the Potency is 16.5 µM (active). Consider `COc1ccccc1N=Nc1c(O)[nH]c(=S)[nH]c1=O`, for which the Potency is 13.1 µM (active).

As for `Cc1ccc(-c2cc(NC(=O)c3ccccc3)on2)cc1`, the Potency is 2.93 µM (active). On to `Cc1nc2ccc(NC(=O)c3ccc(Cl)s3)cc2s1`, for which the Potency was 2.93 µM (active). Regarding `CCN(CC)C(=O)Oc1ccc2cc(Br)ccc2c1`, the Potency is 11.7 µM (active). As to `CC1CCc2c(sc3nc(CSc4n[nH]c(N)n4)[nH]c(=O)c23)C1` (stereo not given), the Potency is 16.5 µM (active).

As for `O=c1c2ccccc2[nH]c(=S)n1-c1ccc2c(c1)OCCO2`, the Potency was 7.36 µM (active).

For the compound `Cc1nc(Cl)sc1C(=O)Nc1ccc2ccccc2c1`, the Potency is 5.85 µM (active). On to `COC(=O)C(O)(c1ccc(NC(=O)NC2CCCCC2)cc1)C(F)(F)F` (stereo not given), for which the Potency is 8.26 µM (active). For `COc1ccc(NC(=O)CCCn2c(=O)oc3ccccc32)cc1Cl`, the Potency was 9.27 µM (active). Turning to `CN1C(=O)/C(=C/c2ccc(N3CCCCCC3)o2)C(=O)NC1=S`, the Potency is 0.826 µM (active).

With `CCCCN1CC(O)=C(c2nc3ccccc3s2)C1=N`, the Potency is 6.56 µM (active). As for `CC(=O)Nc1ccccc1C(=O)OCC(=O)c1ccccc1Cl`, the Potency was 14.7 µM (active). `COc1ccc(-c2cc(=NCC(=O)O)c3ccccc3o2)cc1`: the Potency was 3.69 µM (active).

Regarding `CC(C)(C)n1cc(C(=O)c2ccc3ccccc3c2O)cn1`, the Potency was 0.233 µM (active). In the case of `O=C(CSCc1ccccc1)Nc1ccc2c(c1)OCO2`, the Potency was 5.21 µM (active). As for `COc1ccc(CNC(=O)c2ccc(C(C)C)cc2)cc1`, the Potency was 3.29 µM (active). Regarding `O=c1c2ccccc2nc(Cc2ccccc2)n1-c1ccccc1`, the Potency is 5.85 µM (active).

Regarding `O=C(NNc1c(F)c(F)cc(F)c1F)c1cc2ccccc2oc1=O`, the Potency was 8.26 µM (active). For `O=c1cc(-c2ccc(O)c(O)c2)oc2cc(O)cc(O)c12`, the Potency was 3.29 µM (active).
